Bioassay records as filed in PubChem BioAssay.
CYP2C9 inhib: blocks human cytochrome P450 2C9; hit rate 20% among 96,000; CYP2C9 Supersomes, luciferin-H conversion, luminescence; P11712; inhibition, % at 5 µM;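 active means blocking of liver enzyme CYP2C9 beyond about 50% at 5 µM, limit read from the data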
Target sequence (P11712 whole entry, looked up): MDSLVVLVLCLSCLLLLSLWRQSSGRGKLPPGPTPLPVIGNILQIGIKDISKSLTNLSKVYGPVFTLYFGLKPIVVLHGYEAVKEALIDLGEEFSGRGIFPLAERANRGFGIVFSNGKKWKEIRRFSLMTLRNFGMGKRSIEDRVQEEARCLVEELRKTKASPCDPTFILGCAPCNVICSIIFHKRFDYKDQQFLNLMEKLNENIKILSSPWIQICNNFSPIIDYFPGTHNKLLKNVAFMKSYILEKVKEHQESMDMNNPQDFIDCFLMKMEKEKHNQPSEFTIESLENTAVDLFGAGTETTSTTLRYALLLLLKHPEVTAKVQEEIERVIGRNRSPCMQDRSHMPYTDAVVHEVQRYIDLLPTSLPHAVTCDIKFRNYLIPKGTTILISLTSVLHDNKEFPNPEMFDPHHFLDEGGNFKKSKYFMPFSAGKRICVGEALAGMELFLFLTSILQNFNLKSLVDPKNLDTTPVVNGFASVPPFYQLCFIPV
CYP2C19 inhib: inhibitors of human CYP2C19; inhibition, % at 5 µM; P33261; AID 778; CYP2C19 Supersomes, luciferin-H EGE luminescence, 30 min; hit rate 21% among 96,000;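 active means CYP2C19 inhibition above a set limit at 5 µM in the primary screen, cut at about 50% in these data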;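 further: plate controls were negative control wells for no effect and 2.5 mM tranylcypromine positive control for full effect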
sEH inhibitor: inhibitors of human soluble epoxide hydrolase. recombinant human sEH enzymatic activity assay. inhibition, % at 2 µM. hit rate 0.34% among 91,000. AID 707; in the data active means inhibition above about 80%
CYP2C19 act: cytochrome P450 2C19 (human) activation | P33261 | recombinant CYP2C19, luciferin-H EGE luminescence; hits give high values; 0 = fully inhibited enzyme, 1 = untreated enzyme | activation factor at 5 µM | 96,000 tested, under 10 active | AID 1025;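 active means activation factor of at least 2 at 5 µM in the primary screen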;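 further: 0 = wells with 2.5 mM tranylcypromine and 1 = vehicle-only wells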
CYP2C9 act: CYP2C9 (human) activation | recombinant CYP2C9, luciferin-H conversion, luminescence; hits give high values; factor 1 = untreated enzyme, 0 = blocked | activation factor at 5 µM | hit rate 1.4% among 96,000 | AID 1024;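 active means activation factor of 2 or more for CYP2C9 at a 5 µM dose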;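 further: 0 = sulfaphenazole-blocked wells and 1 = vehicle-only wells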
sEH act: increases human soluble epoxide hydrolase activity | P34913 | purified human sEH enzymatic activity, activator screen | activation, % at 2 µM | hit rate 0.04% among 91,000 | AID 717; in the data active means activation above about 37%
Starred values were filed as active, the others as inactive. A selection: hits, their analogues and other compounds. The true share with any hit is near 27%.

`Clc1cccc(-c2ccc(/C=N/n3cnnc3)o2)c1` gave CYP2C9 inhib 25, CYP2C19 inhib 51*, CYP2C19 act 0.5 and CYP2C9 act 0.8.
O=C(c1noc2c1CCCCC2)N1CCOCC1 was read as CYP2C9 inhib 58*, CYP2C19 inhib 17, CYP2C19 act 0.8 and CYP2C9 act 0.4.
CN(C)c1ccc(CNC(=O)C2CCN(S(=O)(=O)c3ccc4c(c3)CCC(=O)N4)CC2)cc1 was read as CYP2C9 inhib 14, CYP2C19 inhib -2, sEH inhibitor 20, CYP2C19 act 1, CYP2C9 act 0.9 and sEH act -21.
Screening CC1=C(C)SC(=C(C#N)c2nnc(N3CCOCC3)n2-c2ccccc2)S1 returned CYP2C9 inhib -20, CYP2C19 inhib -17, CYP2C19 act 1.2 and CYP2C9 act 1.2.
`COc1ccc(C(=O)CN(C(=O)c2ccc(Cl)cc2)N2C(=O)C3CCCCC3C2=O)cc1` (stereo unspecified) gave CYP2C9 inhib 34, CYP2C19 inhib 29, sEH inhibitor 6, CYP2C19 act 0.7, CYP2C9 act 0.7 and sEH act -5.
Screening CCS(=O)(=O)N1CCCC(C(=O)NCCCN2CCCC2=O)C1 (stereo unspecified) returned CYP2C9 inhib -6, CYP2C19 inhib -6, CYP2C19 act 1.1 and CYP2C9 act 1.1.
Screening O=C1N=C(N2CCOCC2)S/C1=C1\C(=O)N(Cc2ccccc2)c2ccc(Br)cc21 returned CYP2C9 inhib 62*, CYP2C19 inhib 30, CYP2C19 act 0.7 and CYP2C9 act 0.4.
Screening CC(=O)c1cc2c(cc1NS(=O)(=O)c1ccc(C)cc1)OCO2 returned CYP2C9 inhib -12, CYP2C19 inhib 63*, sEH inhibitor 6, CYP2C19 act 0.4, CYP2C9 act 1.1 and sEH act -4.
For COc1ccc(C)cc1NC(=O)C1CCN(S(=O)(=O)c2cccc3cccnc23)CC1 the results were CYP2C9 inhib -174, CYP2C19 inhib -7, sEH inhibitor -23, CYP2C19 act 1.1, CYP2C9 act 2.7* and sEH act 22.
For Cc1c(NC(=O)CCN2C(=O)c3ccccc3C2=O)c(=O)n(-c2ccccc2)n1C the results were CYP2C9 inhib -16, CYP2C19 inhib -12, sEH inhibitor 1, CYP2C19 act 1.1, CYP2C9 act 1.2 and sEH act -1.
Screening CC(C)CCC(CCN1CCOCC1)c1ccc2c(c1)OCO2 (stereo unspecified) returned CYP2C9 inhib 51*, CYP2C19 inhib 95*, CYP2C19 act 0 and CYP2C9 act 0.5.
For CCSc1nc2ccccc2[nH]1 the results were CYP2C9 inhib -27, CYP2C19 inhib -6, sEH inhibitor 14, CYP2C19 act 1.1, CYP2C9 act 1.3 and sEH act -11.
Screening C/C(N)=C(/C#N)C(=O)CSc1nnnn1-c1ccccc1 returned CYP2C9 inhib -11, CYP2C19 inhib 64*, sEH inhibitor -9, CYP2C19 act 0.4, CYP2C9 act 1.1 and sEH act 10.
Screening COCCn1c(SCC(=O)N2CCCc3ccccc32)nnc1-c1ccco1 returned CYP2C9 inhib -6, CYP2C19 inhib 48, sEH inhibitor 1, CYP2C19 act 0.5, CYP2C9 act 1.1 and sEH act -1.
`CCOc1ccccc1NC(=O)C1CCN(S(=O)(=O)c2cccc3cccnc23)CC1` gave CYP2C9 inhib -58, CYP2C19 inhib 93*, sEH inhibitor -6, CYP2C19 act 0.1, CYP2C9 act 1.6 and sEH act 10.
`O=C(Nc1nc(-c2cccs2)cs1)c1cccc(S(=O)(=O)N2CCCCCC2)c1` gave CYP2C9 inhib 94*, CYP2C19 inhib 72*, CYP2C19 act 0.3 and CYP2C9 act 0.1.
O=C(NCc1ccccc1Cl)C1CCCN(S(=O)(=O)c2cccc3nsnc23)C1 (stereo unspecified) was read as CYP2C9 inhib 50*, CYP2C19 inhib 77*, sEH inhibitor 71, CYP2C19 act 0.2, CYP2C9 act 0.5 and sEH act -72.
Cc1cc2nc(-c3ccc(SCc4ccccc4C#N)nc3)[nH]c2cc1C was read as CYP2C9 inhib 34, CYP2C19 inhib 34, sEH inhibitor 52, CYP2C19 act 0.7, CYP2C9 act 0.7 and sEH act -52.
